# Source: PubChem
# PfHsp90 set2 = growth inhibition of yeast expressing Plasmodium Hsp90. S. cerevisiae expressing PfHsp90, BacTiter-Glo ATP, 48 h; yeast lacking PDR1 and PDR3 efflux regulators. inhibition, % at 9.4 µM. hit rate 0.32% among 310,000. AID 504621;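 active means every replicate shows inhibition above about 80%, whatever the replicate mean, limit read from the data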;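 further: 0% = DMSO neutral controls and 100% = 20 µM radicicol positive controls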
# SIRT5 inh = sirtuin-5 (human) deacylase inhibition | Q9NXA8 | Purified SirT5, succinyl-peptide AMC, trypsin-coupled fluorescence | inhibition, % at 15 µM | hit rate 1.1% among 330,000; in the data active means inhibition above about 15%
# NSD2 inh = blocks human histone methyltransferase NSD2; O96028; NSD2 peptide methylation, AlphaScreen, 120 min; inhibition, % at 12.5 µM; hit rate 0.54% among 310,000; in the data active means inhibition above about 50%
# Target sequence (O96028 whole entry, looked up): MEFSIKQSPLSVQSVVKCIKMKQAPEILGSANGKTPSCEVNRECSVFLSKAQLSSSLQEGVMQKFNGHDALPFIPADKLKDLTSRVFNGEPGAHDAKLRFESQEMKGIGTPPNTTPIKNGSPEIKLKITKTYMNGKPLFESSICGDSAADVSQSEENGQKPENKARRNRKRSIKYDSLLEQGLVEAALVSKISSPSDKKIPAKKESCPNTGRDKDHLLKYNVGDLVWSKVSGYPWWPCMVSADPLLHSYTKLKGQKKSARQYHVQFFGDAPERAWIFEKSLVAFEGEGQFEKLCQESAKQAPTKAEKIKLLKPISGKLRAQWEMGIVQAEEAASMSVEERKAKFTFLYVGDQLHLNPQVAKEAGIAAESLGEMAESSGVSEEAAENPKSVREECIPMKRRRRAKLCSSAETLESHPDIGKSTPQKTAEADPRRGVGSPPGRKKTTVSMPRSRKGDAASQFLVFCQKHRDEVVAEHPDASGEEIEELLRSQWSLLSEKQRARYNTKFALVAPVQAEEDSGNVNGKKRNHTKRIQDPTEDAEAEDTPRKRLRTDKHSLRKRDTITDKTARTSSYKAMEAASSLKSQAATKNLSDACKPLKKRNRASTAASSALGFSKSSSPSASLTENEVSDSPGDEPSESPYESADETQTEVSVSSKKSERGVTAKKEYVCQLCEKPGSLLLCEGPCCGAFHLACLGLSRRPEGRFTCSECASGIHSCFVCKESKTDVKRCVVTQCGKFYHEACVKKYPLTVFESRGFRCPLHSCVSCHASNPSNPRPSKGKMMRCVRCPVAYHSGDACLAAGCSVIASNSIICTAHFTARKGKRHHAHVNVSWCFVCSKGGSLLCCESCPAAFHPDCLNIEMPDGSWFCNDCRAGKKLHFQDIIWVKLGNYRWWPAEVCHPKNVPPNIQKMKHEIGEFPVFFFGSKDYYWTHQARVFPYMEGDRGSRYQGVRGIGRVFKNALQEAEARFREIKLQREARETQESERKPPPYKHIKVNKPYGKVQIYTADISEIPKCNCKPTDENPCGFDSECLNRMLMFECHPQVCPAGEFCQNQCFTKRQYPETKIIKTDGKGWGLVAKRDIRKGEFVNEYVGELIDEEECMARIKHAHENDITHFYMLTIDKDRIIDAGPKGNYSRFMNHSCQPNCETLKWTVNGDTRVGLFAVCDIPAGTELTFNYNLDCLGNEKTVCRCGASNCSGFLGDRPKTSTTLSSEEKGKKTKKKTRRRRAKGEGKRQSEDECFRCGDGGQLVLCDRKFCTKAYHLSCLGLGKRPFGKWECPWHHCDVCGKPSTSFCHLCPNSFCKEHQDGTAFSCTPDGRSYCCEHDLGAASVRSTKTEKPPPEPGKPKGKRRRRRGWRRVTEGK
# Casp6 inh = inhibitors of human caspase-6. P55212. purified caspase-6, Z-VEID-R110 cleavage fluorescence. inhibition, % at 12.5 µM. AID 686996. hit rate 0.53% among 350,000;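 active means mean inhibition across replicates at least about 35%, with every replicate also reaching that limit, limit read from the data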;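 further: 0% = median of neutral control wells and 100% = no fluorescence left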
# ARNT-TACC3 inh = disrupts binding between human ARNT and TACC3. AID 623870. AlphaScreen His-ARNT PAS-B/GST-TACC3 binding, luminescence; TACC3 fragment carries E629A point mutation. hit rate 0.66% among 390,000. inhibition, % at 9.99 µM;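 active means mean inhibition of replicates at least 50% and at least half of replicates each reaching 50%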;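 further: 0% = complete ARNT plus TACC3 wells and 100% = ARNT alone without TACC3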
# * hit, by the source's call; x = no result given; + = active, no number. A selection: hits, their analogues and other compounds. The true share with any hit is near 2.1%.
SMILES,PfHsp90 set2,SIRT5 inh,NSD2 inh,Casp6 inh,ARNT-TACC3 inh
CCOc1ccc2c(c1)C(C)=CC(C)(C)N2C(=O)Nc1ccccc1,2.7,x,x,x,48.4*
COc1cc(/C=C2/C(=O)NN(c3ccc(Cl)cc3)C2=O)cc(Br)c1O,-34.0,8.4,27.7,80.9*,-13.2
O=C(NCc1ccccn1)c1ccc(Cl)c(S(=O)(=O)N2CCCCCC2)c1,9.5,-4.3,1.0,2.0,46.2*
CCOc1ccc(S(=O)(=O)Nc2ccc(C(=O)N/N=C/c3c(C)nn(-c4ccccc4)c3N3CCCC3)cc2)cc1,-9.9,3.7,0.0,62.2*,-0.8
Cc1ccc(S(=O)(=O)N(C)C[C@H]2Oc3ccc(NC(=O)Nc4ccc(C(F)(F)F)cc4)cc3C(=O)N([C@@H](C)CO)C[C@H]2C)cc1,x,7.9,x,-1.0,6.5
O=C(C[C@H]1CC[C@@H](NC(=O)c2ccccc2)[C@H](CO)O1)NCCc1ccncc1,x,31.9*,x,0.0,-8.4
Cc1ccccc1CS(=O)(=O)c1nnc([C@H](Cc2ccccc2)NC(=O)OC(C)(C)C)o1,109.1*,-1.0,14.7,1.4,-10.2
CC(C)CC#Cc1ccc([C@H]2[C@H](CO)N3CCCCN(C(=O)NC4CCCC4)C[C@@H]23)cc1,x,17.5*,x,-0.7,7.6
C=Cc1c(C)c2cc3[nH]c(cc4nc(cc5nc(cc1[nH]2)C(C)=C5CCC(=O)O)C(CCC(=O)O)=C4C)c(C)c3C=C,-10.7,x,x,56.8*,-26.4
Cc1ccc(S(=O)(=O)N[C@H]2CC[C@@H](CC(=O)NCCN3CCCCC3)O[C@H]2CO)cc1,x,-1.0,x,-12.4,x
O=C(CCCN1C(=O)/C(=C\c2ccccc2)SC1=S)Nc1ccc(O)cc1C(=O)O,22.3,-1.1,24.3,x,4.8
O=C(N1CCOCC1)N(CCN1CCOCC1)Cc1cccc2ccccc12,-0.2,x,1.4,x,5.7
COC(=O)C[C@H]1CC[C@@H](NS(=O)(=O)c2ccccc2F)[C@@H](CO)O1,x,1.1,x,1.0,-3.8
O=C(CCn1c(=O)oc2ccccc21)Nc1cccc(Cl)c1,-16.7,-1.2,x,-0.5,-5.7
CCc1ccc(-c2cc(C)no2)cc1S(=O)(=O)N1CCN(c2ccc(OC)cc2)CC1,-0.4,-1.7,-0.8,1.9,-0.9
Cc1nnc(SCc2ccccn2)n(N)c1=O,x,0.7,-2.1,-1.3,+
O=C(Nc1nnc(-c2cccnc2)o1)c1cccc(Cl)c1,-28.8,5.6,-3.4,-5.8,52.0*
Cc1cc(N2C(=O)C(O)=C(C(=O)c3cc4ccccc4o3)C2c2ccc(Cl)cc2)no1 (centres undefined),-6.4,12.9,-2.5,32.7,10.1
CCC(CC)COC(=O)C1=C(C)NC(=O)NC1c1cc(OC)ccc1OC (centres undefined),-10.5,3.7,-2.3,67.8*,-2.4
c1coc(CSSCc2ccco2)c1,0.3,8.1,x,82.1*,2.0
CC(C)C#Cc1ccc2c(c1)O[C@H](CN(C)Cc1ccccc1)[C@@H](C)CN([C@H](C)CO)S2(=O)=O,x,1.0,x,0.0,37.2
CC(C)CC#Cc1ccc2c(c1)O[C@@H](CN(C)Cc1ccccc1F)[C@@H](C)CN([C@@H](C)CO)S2(=O)=O,x,15.6*,x,3.4,9.1
C[C@@H]1CN([C@H](C)CO)S(=O)(=O)c2ccc(C#Cc3ccccc3)cc2O[C@H]1CN(C)C(=O)C1CC1,x,15.6*,x,-0.2,-4.0
O=C(O)c1cc(-c2ccc(/C=C3\NC(=O)N(c4ccc(Cl)cc4)C3=O)o2)ccc1Cl,-9.6,19.9*,32.8,39.5*,x
Cc1ccc(/C=C2/C(=N)N3N=C(CC(=O)N4CCCC4)SC3=NC2=O)o1,-8.3,6.4,3.9,11.1,x
SMILES,PfHsp90 set2,SIRT5 inh,NSD2 inh,Casp6 inh,ARNT-TACC3 inh
O=C(C[C@H]1C=C[C@@H](NC(=O)Nc2ccccc2F)[C@H](CO)O1)NCc1ccc(F)cc1,x,-0.5,x,-1.3,-6.4
O=[N+]([O-])c1cc(/C=N/Nc2nc3ccccc3[nH]2)c(O)cc1O,x,10.3,17.0,60.9*,x
O=C(CNc1cccc(S(=O)(=O)N2CCCCCC2)c1)Nc1cccc([N+](=O)[O-])c1,-9.5,-2.0,0.1,4.4,49.7*
CC(C)CC#Cc1ccc([C@H]2[C@H](CO)N3C(=O)CN(C(=O)CN4CCOCC4)C[C@@H]23)cc1,x,-3.5,x,x,x
COc1ccc(NC(=O)N2c3ccc(OC)cc3C(C)=CC2(C)C)cc1,-7.0,x,x,x,41.6
CC(C)C(=O)Nc1ccc2c(c1)C(=O)N(C)[C@H]1CC[C@@H](CC(=O)NCCCN(C)C)O[C@@H]1CO2,x,-1.7,x,2.0,-5.0
Cc1ccc(S(=O)(=O)NC(=O)Nc2ccc(C)cn2)cc1,16.3,98.4*,x,-5.3,-3.5
COc1ccc(C#Cc2ccc([C@@H]3[C@H](CO)N4C(=O)CN(C(=O)c5ccc(F)cc5)C[C@@H]34)cc2)cc1,x,0.9,x,1.3,x
O=C(NCC1CCCCC1)[C@H]1[C@H](CO)[C@H]2Cn3c(ccc(C4=CCCC4)c3=O)[C@@H]1N2C(=O)CC1CC1,x,-11.1,x,0.6,-14.1
CC(C)CC#Cc1cnc2c(c1)C(=O)N([C@H](C)CO)C[C@H](C)[C@H](CN(C)Cc1ccccc1C(=O)O)O2,x,x,x,0.4,-5.8
C[C@H]1CN([C@@H](C)CO)S(=O)(=O)c2ccc(/C=C/c3ccccc3)cc2O[C@@H]1CN(C)Cc1ccc(C(=O)O)cc1,x,25.3*,x,2.3,6.7
CCCC#Cc1ccc2c(c1)O[C@H](CN(C)Cc1ccccc1)[C@@H](C)CN([C@H](C)CO)S2(=O)=O,x,19.5*,x,x,19.6
Cc1ccccc1-c1ccc([C@H]2[C@@H](CO)N3CCCCN(C(=O)c4cccnc4)C[C@@H]23)cc1,x,1.3,x,1.4,-15.4
COc1ccccc1-c1ccc2c(c1)O[C@H](CN(C)S(=O)(=O)c1ccccc1)[C@@H](C)CN([C@@H](C)CO)S2(=O)=O,x,19.7*,x,-2.6,-6.6
O=C(C[C@@H]1CC[C@@H](NC(=O)c2ccccc2)[C@H](CO)O1)NCCc1ccncc1,x,-0.6,x,1.4,-6.8
CCCC#Cc1ccc2c(c1)O[C@@H](CN(C)C(C)=O)[C@H](C)CN([C@@H](C)CO)S2(=O)=O,x,0.9,x,-1.8,1.0
c1ccc(-c2nc3ccccn3c2NC2CCCC2)nc1,-3.3,-5.4,25.4,2.1,63.8*
Cc1noc(C)c1NC(=O)Nc1ccc2c(c1)CC(=O)N([C@@H](C)CO)C[C@@H](C)[C@H](CN(C)C(=O)Nc1ccc3c(c1)OCO3)O2,x,4.8,x,-0.5,x
Cc1cc(NC(=O)CC(C)C)c(=O)n(Cc2ccccc2F)c1,-7.0,0.3,5.1,5.2,+
Cc1ccc2c(c1)c1c(n2CC(O)CN2CCCCCC2)CCCC1 (centres undefined),-9.8,-5.9,22.5,x,10.6
C=CC[C@H]1CC(Cc2ccccc2)=C[C@H](CC=C)N1,26.7,-3.8,26.9,-14.3,-55.6
CCCN(CCC)CCCNC(=S)Nc1ccc2nc(N3CCN(C)CC3)cc(C)c2c1,-9.5,-0.2,35.0,-63.5,7.0
Cc1ccc(S(=O)(=O)N(C)C[C@H]2OCCCC[C@H](C)Oc3ccc(NS(=O)(=O)c4ccc(Cl)cc4)cc3C(=O)N([C@H](C)CO)C[C@@H]2C)cc1,x,24.0*,x,2.1,15.3
COCCNc1nc2ccccc2n2cnnc12,-5.7,17.2*,-3.6,2.9,-6.7
